The whole screen tested about 2,300 compounds, of which about 330 (14%) showed activity.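 Rule for the calls: active = median modified Z-score above 1.96; inactive = 1.96 or below.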 Not all results are given here.
test system: HepG2 Srxn1-GFP reporter cells (+30 nM CDDO-Me); assay: Srxn1-GFP intensity median modified Z-score relative to plate median; higher = stronger NRF2 / oxidative stress reporter activation, active = hit call of the paper; details: 10 µM; exposure time: 24h
In short: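 Compound at 10 μM was applied with an NRF2 activator at 30 nM to HepG2 Srxn1-GFP BAC reporter cells for 24 h, in DMSO at no more than 0.1%, using three replicate 96-well plates seeded at 20,000 cells per well. Fixed, Hoechst-stained cells were imaged confocally and cytoplasmic GFP was scored for each cell, with images under 100 cells left out. The figure reported is the replicate median of the per-plate modified Z-score of GFP intensity. Scaling relied on 1.4826 × median absolute deviation.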

Compound | Srxn1-GFP intensity median modified Z-score
CC(C)NCC(O)COc1ccc(CC(N)=O)cc1 (centres undefined) [euspeclibcmpd387] | -0.166 (inactive)
Cc1cn[nH]c1 [euspeclibcmpd2215] | -0.461 (inactive)
CCCC(=O)O[C@]1(C(=O)CO)CCC2[C@@H]3CC=C4CC(=O)CC[C@]4(C)C3[C@@H](O)C[C@@]21C (some centres undefined) [euspeclibcmpd566] | -0.863 (inactive)
O=C(Nc1cccc(Oc2cnccn2)c1)c1cc2cc(F)ccc2[nH]1 | 1.62 (inactive)
O=C(Oc1cc(O)cc2c1CC(OC(=O)c1cc(O)c(O)c(O)c1)C(c1cc(O)c(O)c(O)c1)O2)c1cc(O)c(O)c(O)c1 (centres undefined) [euspeclibcmpd1839] | -0.336 (inactive)
C[C@]12CCC(=O)CC1=CCC1C2[C@@H](O)C[C@@]2(C)C1CC[C@]2(O)C(=O)COC(=O)CCC(=O)O (some centres undefined) [euspeclibcmpd152] | -0.766 (inactive)
CCCC[C@@H](CC)COC(=O)c1ccccc1O [euspeclibcmpd865] | -0.26 (inactive)
CC[C@H]1OC(=O)C(C)[C@@H](O[C@H]2C[C@@](C)(OC)[C@@H](O)[C@H](C)O2)[C@H](C)[C@@H](O[C@@H]2O[C@H](C)C[C@H](N(C)C)[C@H]2O)[C@](C)(O)C[C@@H](C)[C@@H]2N[C@@H](COCCOC)O[C@H]([C@H]2C)[C@]1(C)O (some centres undefined) [euspeclibcmpd652] | -0.125 (inactive)
CC(=O)NC(CC(C)C)C(=O)O (centres undefined) [euspeclibcmpd1070] | -0.124 (inactive)
CC(=O)OC=C1CSC2C(NC(=O)CSc3ccncc3)C(=O)N2C1C(=O)O (centres undefined) [euspeclibcmpd2110] | 0.0966 (inactive)
CC(C=C/C=C(C)/C=C/C1=C(C)CCCC1(C)C)=CC(=O)O [euspeclibcmpd2414] | 3.46 (active)
CCC1(O)C=C(OC2CC(N(C)C)C(O)C(C)O2)c2c(cc3c(O)c4c(O)ccc(O)c4c(O)c3c2O)C1C(=O)OC (stereo not drawn) [euspeclibcmpd1939] | 97.7 (active)
CC(=O)Nc1ccc(OC(=O)c2ccccc2O)cc1 [euspeclibcmpd1988] | -0.258 (inactive)
Cc1cn[nH]c1 [euspeclibcmpd2196] | 1.06 (inactive)
Cc1cc[nH]c(=NS(=O)(=O)c2ccc(N)cc2)n1 [euspeclibcmpd275] | -0.506 (inactive)
CN1CCN(C(=O)Oc2c3nccnc3c(O)n2-c2ccc(Cl)cn2)CC1 [euspeclibcmpd2130] | -0.245 (inactive)
COc1cc(-c2coc3cc(OCc4ccccc4)c(OC)c(O)c3c2=O)cc(OCc2ccccc2)c1OC [euspeclibcmpd1942] | -0.32 (inactive)
COc1ccc2cc1Oc1ccc(cc1)C[C@H]1c3c(cc4c(c3Oc3cc5c(cc3OC)CCN(C)[C@@H]5C2)OCO4)CCN1C [euspeclibcmpd1270] | 4.85 (active)
Cc1cc(O)c(C=O)c2c1C(=O)Oc1c(C)c(O)c3c(O)oc(O)c3c1O2 [euspeclibcmpd2409] | 0.591 (inactive)
CCOC(=O)C(CCc1ccccc1)NC(C)C(=O)N1C(C(=O)O)C[C@@H]2CCC[C@@H]21 (some centres undefined) [euspeclibcmpd722] | -0.468 (inactive)

Compound | Srxn1-GFP intensity median modified Z-score
CC=C(C1=CC(=O)C(OC)=CC1=O)c1ccc(O)cc1 [euspeclibcmpd1636] | 0.385 (inactive)
CCCCCCCCCCCCCCC(C(=O)OC)C(O)(CC(=O)OC)C(=O)OC (stereo not drawn) [euspeclibcmpd2214] | -0.435 (inactive)
COc1c(-c2ccccc2)oc2cc(O)cc(O)c2c1=O [euspeclibcmpd2295] | -0.0938 (inactive)
OCCc1ccccc1 [euspeclibcmpd771] | -0.962 (inactive)
CCCCC(=O)O[C@]1(C(=O)CO)[C@@H](C)CC2C3CC=C4CC(=O)C=C[C@]4(C)[C@@]3(F)C(O)C[C@@]21C (some centres undefined) [euspeclibcmpd36] | -0.635 (inactive)
CC1CN(C(=O)CSc2nc3ccc(Br)cc3c3nc(=O)c(-c4ccccc4)nn23)CC(C)O1 (centres undefined) | 2.28 (active)
O=C(O)c1cc(-c2ccccc2)nc2cc(Br)ccc12 | 1.37 (inactive)
O=c1c(O)c(-c2ccc(O)cc2O)oc2cc(O)cc(O)c12 [euspeclibcmpd1432] | -0.493 (inactive)
COc1cc(O)c2c(=O)cc(C)oc2c1CC=C(C)C [euspeclibcmpd1598] | 2.54 (active)
Nc1ccc(S(=O)(=O)Nc2ccc([N+](=O)[O-])cc2)cc1 | 1.07 (inactive)
Cc1cccc(C(=O)O)c1O [euspeclibcmpd1013] | -0.315 (inactive)
COC1C(O)C(O)C(O)[C@@H](O)C1O (some centres undefined) [euspeclibcmpd1333] | -0.525 (inactive)
CC(=O)C1CCC2C3CC=C4C[C@@H](OC(=O)CCC(=O)O)CC[C@]4(C)C3CC[C@]12C (some centres undefined) [euspeclibcmpd854] | 1.01 (inactive)
COc1ccc(-c2oc3cc(OC)c(OC)c(OC)c3c(=O)c2OC)cc1 [euspeclibcmpd1578] | 0.25 (inactive)
O=C1C(CO)OC(O)C(O)C1O (centres undefined) [euspeclibcmpd526] | -0.212 (inactive)
Nc1ccc(S(=O)(=O)N=c2cc[nH]n2-c2ccccc2)cc1 [euspeclibcmpd1061] | 0.53 (inactive)
Nc1ccc(S(=O)(=O)N=c2[nH]ccs2)cc1 [euspeclibcmpd281] | -0.259 (inactive)
O=C(O)C1=CC(=C(c2ccc(O)c(C(=O)O)c2)c2ccc(O)c(C(=O)O)c2)C=CC1=O [euspeclibcmpd1741] | -0.835 (inactive)
CON=C1C[C@]2(C[C@@H]3C[C@@H](C/C=C(\C)C[C@@H](C)/C=C/C=C4\CO[C@@H]5[C@H](O)C(C)=CC(C(=O)O3)[C@]45O)O2)O[C@H](/C(C)=C/C(C)C)C1C (some centres undefined) [euspeclibcmpd768] | -0.575 (inactive)

From the supplement of paper PMC10498489
